High-throughput results (PubChem)
IDE exosite inh: displaces the probe from the exo-site of human IDE; z-score at 20 µM; hit rate 6.3% among 17,000; P14735; purified IDE, FL-6b probe fluorescence polarization; hits give low values;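 active = z-score of -3 or lower, meaning strong loss of probe binding signal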;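 also: His-tagged human IDE residues 42-1019 made in E. coli with 30 nM FL-6b probe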
Target sequence (P14735 42-1019 limits assumed): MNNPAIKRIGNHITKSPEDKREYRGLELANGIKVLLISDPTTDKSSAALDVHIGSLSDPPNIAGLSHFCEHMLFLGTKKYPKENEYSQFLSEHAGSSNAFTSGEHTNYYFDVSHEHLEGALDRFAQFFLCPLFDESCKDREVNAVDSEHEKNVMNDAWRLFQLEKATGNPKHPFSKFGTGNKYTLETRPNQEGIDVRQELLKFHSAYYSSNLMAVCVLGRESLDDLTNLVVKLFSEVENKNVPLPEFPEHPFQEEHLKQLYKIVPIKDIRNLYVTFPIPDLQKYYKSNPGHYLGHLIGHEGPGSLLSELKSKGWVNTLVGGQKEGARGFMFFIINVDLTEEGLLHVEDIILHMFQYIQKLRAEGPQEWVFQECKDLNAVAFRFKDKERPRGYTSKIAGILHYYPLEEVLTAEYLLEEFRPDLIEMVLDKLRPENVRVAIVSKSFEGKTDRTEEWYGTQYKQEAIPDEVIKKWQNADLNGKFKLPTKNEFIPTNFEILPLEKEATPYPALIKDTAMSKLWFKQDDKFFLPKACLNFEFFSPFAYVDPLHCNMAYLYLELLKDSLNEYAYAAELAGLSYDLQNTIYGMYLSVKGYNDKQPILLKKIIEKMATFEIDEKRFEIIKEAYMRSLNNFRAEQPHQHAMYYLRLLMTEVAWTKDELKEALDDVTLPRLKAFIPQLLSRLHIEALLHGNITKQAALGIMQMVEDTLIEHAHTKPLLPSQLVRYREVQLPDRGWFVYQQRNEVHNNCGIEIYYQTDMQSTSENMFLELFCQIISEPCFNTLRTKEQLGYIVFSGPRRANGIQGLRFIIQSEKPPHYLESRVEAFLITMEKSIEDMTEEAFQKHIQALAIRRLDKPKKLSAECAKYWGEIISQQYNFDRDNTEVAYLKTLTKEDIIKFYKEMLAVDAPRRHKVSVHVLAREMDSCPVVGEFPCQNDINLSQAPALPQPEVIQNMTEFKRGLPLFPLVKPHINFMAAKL
Active calls of the source: *. Shown is part of a subset that was picked to be rich in hits.

SMILES | IDE exosite inh
O=C(Nc1cccc(F)c1)N1CC(=O)N2[C@H](CO)[C@@H](c3ccc(-c4ccccc4F)cc3)[C@H]2C1 | 2.1
COc1cccc(C#Cc2ccc([C@@H]3[C@@H](CO)N4C(=O)CN(C(=O)c5ccncc5)C[C@@H]34)cc2)c1 | -3.2*
CC[C@H]1CC=CC[C@@H](C)Oc2ccccc2C(=O)N(C)[C@H](C)C(=O)N1 (mixture of isomers) | 0.15
COc1ccc(-c2ccc([C@@H]3[C@H]4CN(C(=O)C5CCCC5)CC(=O)N4[C@H]3CO)cc2)cc1 | -1.1
OC[C@@H]1[C@@H](c2ccc(-c3ccc(F)cc3)cc2)[C@H]2CN(Cc3ccncc3)CCCCN12 | 5.3
CC(C)C#Cc1ccc([C@@H]2[C@@H](CO)N3C(=O)CN(S(=O)(=O)c4ccccc4)C[C@H]23)cc1 | -1
COc1ccc2c3c([nH]c2c1)[C@@H](CO)N(S(=O)(=O)c1ccc(C)cc1)CC31CN(Cc2ccccc2)C1 | -0.045
COc1cccc(-c2ccc([C@H]3[C@H]4CN(Cc5cncnc5)CCCCN4[C@H]3CO)cc2)c1 | -2
C[C@@H]1CN([C@@H](C)CO)C(=O)c2c(c3ccccc3n2C)-c2ccccc2CO[C@H]1CN(C)C(=O)Nc1ccccc1C(F)(F)F | -0.51
COc1ccc(C#Cc2ccc([C@H]3[C@H](CO)N4C(=O)CN(C(=O)C5CCOCC5)C[C@@H]34)cc2)cc1 | -1.1
CCC(=O)NC[C@@H]1[C@H](c2ccccc2)[C@H](CO)N1C(=O)C1CCC1 | 3
CC(C)NC(=O)N1CCCCN2[C@@H](CO)[C@H](c3ccc(C#Cc4ccccc4)cc3)[C@@H]2C1 | -11*
CC(C)CN(C[C@@H]1[C@@H](c2ccccc2)[C@H](CO)N1C(=O)C1CCC1)C(=O)C1CC1 | 5
O=C(Nc1ccccc1F)N1CC(=O)N2[C@H](CO)[C@@H](c3ccc(-c4cccnc4)cc3)[C@H]2C1 | -1.1
Cc1ccccc1-c1ccc([C@H]2[C@@H](CO)N3C(=O)CN(C(=O)Cc4ccccn4)C[C@@H]23)cc1 | -17*
COc1ccc(C#Cc2ccc([C@H]3[C@@H](CO)N4CCCCN(C(=O)c5ccncc5)C[C@@H]34)cc2)cc1 | -6.6*
COc1ccc(-c2ccc(C3[C@H]4CNC[C@@H]3N4Cc3cncnc3)cc2)cc1 (stereo not given in full) | 1.1
CC(=O)N1CCCCN2[C@@H](CO)[C@@H](c3ccc(-c4cccc(C)c4)cc3)[C@@H]2C1 | -2.4
COc1ccc(NC(=O)N2CCCCN3[C@H](CO)[C@H](c4ccc(-c5ccccc5C)cc4)[C@@H]3C2)cc1 | -0.82
N#C[C@@H]1[C@H](c2ccccc2)[C@H](CO)N1C(=O)Cc1ccccc1 | 0.48
CC(C)NC(=O)N1CCCCN2[C@H](CO)[C@@H](c3ccc(C#CC4CC4)cc3)[C@@H]2C1 | 2.1
COc1ccc(C#Cc2ccc([C@H]3[C@@H](CO)N4CCCCN(C)C[C@H]34)cc2)cc1 | 2
Cc1ccccc1-c1ccc(C2[C@H]3CNC[C@@H]2N3Cc2cccnc2)cc1 (stereo not given in full) | -0.31
Cc1cccc(S(=O)(=O)N2C[C@@H]3N[C@H](C2)C3c2ccc(-c3cncnc3)cc2)c1 (stereo not given in full) | 0.092
CCCNC(=O)NC[C@@H]1[C@H](c2ccc(C3=CCCC3)cc2)[C@H](CO)N1C(=O)CC | 1.1
SMILES | IDE exosite inh
CN(C)CC(=O)N1[C@H](C#N)[C@H](c2ccc(-c3ccccc3F)cc2)[C@@H]1CO | -1.6
Cc1ccccc1S(=O)(=O)N1CCCCN2[C@H](CO)[C@@H](c3ccc(-c4cccc(F)c4)cc3)[C@@H]2C1 | -7.3*
O=C(C[C@@H]1CC[C@H]2[C@@H](COC[C@@H](O)CN2C(=O)c2ccncc2)O1)Nc1ccc(-c2ccccc2)cc1 | -1.7
COc1ccc(NC(=O)N[C@H]2CC[C@H](CCNC(=O)CN3CCOCC3)O[C@H]2CO)cc1 | -0.41
O=C(CCN1CCCCC1)N[C@H]1CC[C@@H](CCn2cc(-c3cccc(F)c3)nn2)O[C@H]1CO | 0.21
CO[C@@H]1CN(C)C(=O)c2cc(NC(=O)c3cnccn3)ccc2OC[C@H](C)NC[C@H]1C | -0.012
Cc1cccc(-c2ccc([C@H]3[C@H](CO)N4CCCCN(S(=O)(=O)c5ccccc5C)C[C@@H]34)cc2)c1 | 1.3
CO[C@H](CN(C)C(=O)c1ccccc1F)[C@@H](C)CN([C@@H](C)CO)S(=O)(=O)c1ccc(F)cc1 | 1.4
Cc1cccc(-c2ccc([C@@H]3[C@H](CO)N4CCCCN(S(=O)(=O)c5ccccc5C)C[C@@H]34)cc2)c1 | -11*
COc1ccc2c3c([nH]c2c1)[C@@H](CO)N(C(=O)Nc1ccc(F)cc1)CC31CN(C(=O)Nc2c(C)noc2C)C1 | 1.3
O=C(NC1CCCC1)N1CC(=O)N2[C@H](CO)[C@H](c3ccc(-c4ccncc4)cc3)[C@@H]2C1 | 0.54
COc1ccc2c3c([nH]c2c1)[C@@H](CO)N(C(=O)CC1CC1)CC31CN(Cc2cccnc2)C1 | 0.35
Cn1cnc(S(=O)(=O)N2CCCCN3[C@H](C2)[C@H](c2ccc(-c4cccc(F)c4)cc2)[C@@H]3CO)c1 | 3.3
O=C(Cc1cccnc1)N1CC(=O)N2[C@H](CO)[C@H](c3ccc(/C=C/c4ccccc4)cc3)[C@@H]2C1 | -5.1*
O=C1C[C@H](c2ccccc2)C(=O)N[C@@H](c2ccc(F)cc2)C/C=C\CCN1 | 1.1
COCC(=O)Nc1ccc2c(c1)C(=O)N(C)[C@@H]1CC[C@H](CC(=O)NCCCN(C)C)O[C@@H]1CO2 | 0.06
Cc1ccccc1S(=O)(=O)N1CC(=O)N2[C@H](CO)[C@@H](c3ccc(C#Cc4ccccc4)cc3)[C@@H]2C1 | 0.078
O=C(C1CC1)N1CC(=O)N2[C@@H](CO)[C@@H](c3ccc(-c4ccccc4F)cc3)[C@@H]2C1 | -8.4*
O=C(C1CC1)N1CC(=O)N2[C@H](C1)[C@@H](c1ccc(C#CCc3ccccc3)cc1)[C@@H]2CO | -0.97
CO[C@@H](CN(C)S(=O)(=O)c1cn(C)cn1)[C@@H](C)CN(C(=O)Nc1ccc(C(F)(F)F)cc1)[C@@H](C)CO | 1.5
O=C(C1CC1)N1CC(=O)N2[C@H](CO)[C@H](c3ccc(C#Cc4cccc(F)c4)cc3)[C@@H]2C1 | -4.2*
CCCNC(=O)N1CC(=O)N2[C@@H](CO)[C@@H](c3ccc(C#Cc4cccc(OC)c4)cc3)[C@@H]2C1 | -1.3
C[C@H](CO)N1C[C@H](C)[C@@H](CN(C)C(=O)[C@@H](Cc2ccccc2)N(C)C)OCc2ccccc2-c2c(n(C)c3ccccc23)C1=O | -0.18
C[C@H]1CNC(=O)[C@H](Cc2ccc(C(F)(F)F)cc2)CCn2nncc2COC1 | 0.65
O=C(Nc1ccc(F)cc1)N1CCCCN2[C@H](CO)[C@@H](c3ccc(C4=CCCCC4)cc3)[C@H]2C1 | 5
SMILES | IDE exosite inh
O=C(Cc1cccnc1)N1CC(=O)N2[C@H](C1)[C@H](c1ccc(/C=C/c3ccccc3)cc1)[C@@H]2CO | -5*
COc1ccccc1C#Cc1ccc([C@@H]2[C@@H](CO)N3CCCCN(S(C)(=O)=O)C[C@H]23)cc1 | -5.6*
COc1ccc2c3c(n(C)c2c1)[C@H](CO)N(C(=O)C1CCOCC1)CC31CCN(C(=O)c2ccncc2)CC1 | -0.19
O=C(Cc1ccccn1)N1CC(=O)N2[C@H](CO)[C@H](c3ccc(-c4ccc(F)cc4)cc3)[C@@H]2C1 | -0.59
COc1ccc(-c2ccc([C@H]3[C@H](CO)N4C(=O)CN(C(=O)Cc5ccccn5)C[C@@H]34)cc2)cc1 | -1.3
CCCNC(=O)Nc1ccc2c(c1)OC[C@H](C)N(C(=O)C1CCOCC1)C[C@H](C)[C@@H](OC)CN(C)C2=O | -1.5
COc1ccccc1-c1ccccc1[C@H]1[C@@H](CO)N(C(=O)C2CC2)[C@H]1C#N | 2.1
COCC(=O)N1[C@H](C#N)[C@H](c2ccc(C3=CCCCC3)cc2)[C@@H]1CO | 2.5
CC(=O)N1CC2(C1)[C@H](c1ccccc1)[C@@H](CO)N2Cc1ccccc1 | 0.43
